Assay results reported in the supplement of paper PMC9023506.
Structures can show the parent of a compound that is named as a salt.

System: Danio rerio larvae (5 dpf)
Experiment: excitability to 1-s acoustic pulses, difference vs DMSO (percentage points (treated minus DMSO)); higher = more of the behaviour than the DMSO vehicle control
Conditions: 10 µM; exposure time: 3 h pre-incubation + 3 h imaging
Method: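 5-dpf wild-type zebrafish larvae were imaged in 96-well plates. They were treated with 190 Tocris FDA-approved drugs at 10 µM (1 µl/ml DMSO) for 3 h before and 3 h during imaging at 28.5 °C, 48 larvae per drug. Automated image analysis gave % time moving and optomotor responses. Values are drug group mean minus DMSO vehicle mean (n=844), in percentage points, for 10 behaviours.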

SMILES | excitability to 1-s acoustic pulses
CC(C)c1nc(CN(C)C(=O)N[C@H](C(=O)N[C@@H](Cc2ccccc2)C[C@H](O)[C@H](Cc2ccccc2)NC(=O)OCc2cncs2)C(C)C)cs1 [Ritonavir] | 7.52
COc1c(C)c2c(c(O)c1C/C=C(\C)CCC(=O)O)C(=O)OC2 [Mycophenolic acid] | 0.774
COc1ccc([C@@H]2Sc3ccccc3N(CCN(C)C)C(=O)[C@@H]2OC(C)=O)cc1 [Diltiazem hydrochloride] | 1.38
C[C@@H](O[C@H]1OCCN(Cc2n[nH]c(=O)[nH]2)[C@H]1c1ccc(F)cc1)c1cc(C(F)(F)F)cc(C(F)(F)F)c1 [Aprepitant] | 8.09
C#C[C@]1(O)CC[C@H]2[C@@H]3CCC4=CC(=O)CC[C@@H]4[C@H]3CC[C@@]21CC [Levonorgestrel] | 1.14
CCCc1nn(C)c2c(=O)[nH]c(-c3cc(S(=O)(=O)N4CCN(C)CC4)ccc3OCC)nc12 [Sildenafil citrate] | 4.02
Nc1cc(N2CCCCC2)nc(N)[n+]1[O-] [Minoxidil] | 1
CNC(=O)c1ccccc1Sc1ccc2c(/C=C/c3ccccn3)n[nH]c2c1 [Axitinib] | 1.46
Nc1cccc2c1CN(C1CCC(=O)NC1=O)C2=O (stereo not given) [Lenalidomide] | -2.77
CCN(Cc1ccncc1)C(=O)C(CO)c1ccccc1 (stereo not given) [Tropicamide] | 0.232
Nc1nc2c(ncn2COCCO)c(=O)[nH]1 [Acyclovir] | 0.524
CNS(=O)(=O)Cc1ccc2[nH]cc(CCN(C)C)c2c1 [Sumatriptan succinate] | -8.18
CN1CCN2c3ncccc3Cc3ccccc3C2C1 (stereo not given) [Mirtazapine] | 0.878
CS(=O)(=O)CCNCc1ccc(-c2ccc3ncnc(Nc4ccc(OCc5cccc(F)c5)c(Cl)c4)c3c2)o1 [Lapatinib] | 14.5
COc1cc2ncnc(Nc3ccc(F)c(Cl)c3)c2cc1OCCCN1CCOCC1 [Iressa] | 18
OCc1cc(C(O)CNCCCCCCOCCCCc2ccccc2)ccc1O (stereo not given) [Salmeterol xinafoate] | 12.3
CN(CCOc1ccc(CC2SC(=O)NC2=O)cc1)c1ccccn1 (stereo not given) [Rosiglitazone] | 15
COCCc1ccc(OCC(O)CNC(C)C)cc1 (stereo not given) [Metoprolol tartrate] | -8.67
Cc1ccccc1C(=O)Nc1ccc(C(=O)N2CCCC(O)c3cc(Cl)ccc32)c(C)c1 (stereo not given) [Tolvaptan] | 6.31
CCCCCCCN(CC)CCCC(O)c1ccc(NS(C)(=O)=O)cc1 (stereo not given) [Ibutilide hemifumarate] | 12.9

SMILES | excitability to 1-s acoustic pulses
CCOc1nc2cccc(C(=O)O)c2n1Cc1ccc(-c2ccccc2-c2noc(=O)[nH]2)cc1 [Azilsartan] | -0.616
OCCN(CCO)c1nc(N2CCCCC2)c2nc(N(CCO)CCO)nc(N3CCCCC3)c2n1 [Dipyridamole] | -3.05
CC(C)(C)NC(=O)[C@@H]1C[C@@H]2CCCC[C@@H]2CN1C[C@@H](O)[C@H](Cc1ccccc1)NC(=O)[C@H](CC(N)=O)NC(=O)c1ccc2ccccc2n1 [Saquinavir mesylate] | 9.21
C[C@]12CCC(=O)C=C1CC[C@@H]1[C@@H]2[C@@H](O)C[C@@]2(C)[C@H]1CC[C@]2(O)C(=O)CO [Hydrocortisone] | 1.67
C=C1[C@H](CO)[C@@H](O)C[C@@H]1n1cnc2c(=O)[nH]c(N)nc21 [Entecavir] | -3.18
CC(=O)S[C@@H]1CC2=CC(=O)CC[C@]2(C)[C@H]2CC[C@@]3(C)[C@@H](CC[C@@]34CCC(=O)O4)[C@H]12 [Spironolactone] | 1.36
CCCN(CCC)S(=O)(=O)c1ccc(C(=O)O)cc1 [Probenecid] | 4.8
CN1CCN(CCCN2c3ccccc3Sc3ccc(Cl)cc32)CC1 [Prochlorperazine dimaleate] | 23.6
CC(C)[C@H]1CC[C@H](C(=O)N[C@H](Cc2ccccc2)C(=O)O)CC1 [Nateglinide] | 1.64
O=C(O)C[C@H](O)C[C@H](O)/C=C/c1c(C2CC2)nc2ccccc2c1-c1ccc(F)cc1 [Pitavastatin calcium] | 0.628
Cc1nc(Nc2ncc(C(=O)Nc3c(C)cccc3Cl)s2)cc(N2CCN(CCO)CC2)n1 [Dasatinib] | 16.9
OCCN1C[C@H](O)[C@@H](O)[C@H](O)[C@H]1CO [Miglitol] | 5.41
COc1cc2nccc(Oc3ccc(NC(=O)C4(C(=O)Nc5ccc(F)cc5)CC4)cc3)c2cc1OC | 17.1
CCOC(=O)N1CCC(=C2c3ccc(Cl)cc3CCc3cccnc32)CC1 [Loratidine] | -6.95
CCCCC1=NC2(CCCC2)C(=O)N1Cc1ccc(-c2ccccc2-c2nnn[nH]2)cc1 [Irbesartan] | -3.79
Nc1ncn([C@@H]2O[C@H](CO)[C@@H](O)[C@H]2O)c(=O)n1 [5-Azacytidine] | -3.59
CN1CCC[C@@H]1CCO[C@](C)(c1ccccc1)c1ccc(Cl)cc1 [Clemastine fumarate] | 15.4
CC(C)n1c(/C=C/C(O)CC(O)CC(=O)O)c(-c2ccc(F)cc2)c2ccccc21 (stereo not given) [Fluvastatin sodium] | 3.77
CCOC(=O)C1=C(C)NC(C)=C(C(=O)OC)C1c1cccc(Cl)c1Cl (stereo not given) [Felodipine] | -13.3
Cc1cc(C2CCCCC2)n(O)c(=O)c1 [Ciclopirox] | 5.96
